Data taken from PubChem BioAssay (EPA / NIEHS).
Records with an inconclusive call do not appear. Active and inactive are the calls of the source. The calls were made as follows: active = hit-call score of the fitted dose curve at least 0.9, where 1 is the maximum; inconclusive = response in the unintended direction; inactive = score below 0.9.

Assay: Tanguay_ZF_120hpf_CFIN_legacy: (Legacy) Oregon State University Tanguay Lab 120 Hour Post-fertilization zebrafish Assay for Caudal Fin Malformation (AID 2283649)
Procedure: Tanguay_ZF_120hpf_legacy is a whole embryo, multiplexed endpoint assay using zebrafish larvae exposed for 120 hours post fertilization on a 96-well plate.Tanguay_ZF_120hpf_CFIN_legacy is one of one assay component(s) measured or calculated from the Tanguay_ZF_120hpf_legacy assay. It is designed to make measurements of zebrafish development as detected with brightfield microscopy of developing zebrafish embryos.Data from the assay component Tanguay_ZF_120hpf_CFIN_legacy was analyzed into 1 assay endpoints. This assay endpoint, Tanguay_ZF_120hpf_CFIN_legacy, was analyzed in the positive analysis fitting direction relative to DMSO as the negative control and baseline of activity. Using a type of morphology reporter, gain-of-signal activity can be used to understand changes in developmentals as they relate to the whole embryo. To generalize the intended target to other relatable targets, this assay endpoint is annotated to the zebrafish development intended target family, where the subfamily is caudal fin morphogenesis.
Zebrafish husbandry: Tropical 5D wild-type adult zebrafish were housed in at an approximate density of 1000 per 100 gallon tank at the Sinnhuber Aquatic Research Laboratory, Oregon State University, Corvallis, OR. Each tank was kept at standard laboratory conditions of 28C on a 14-h light/10-h dark photoperiod in fish water consisting of reverse osmosis water supplemented with a commercially available salt (Instant Ocean). Spawning funnels were placed into the tanks the night prior, and embryos were collected and staged. To increase bioavailability, the chorion was enzymatically removed using pronase (63.6mg/ml, >/= 3.5U/mg, Sigma-Aldrich: P5147) at 4 hours post fertilization (hpf) using a custom automated dechorionator.Chemical exposures: Six hpf dechorionated embryos were placed 1 embryo per well in a 96-well plate prefilled with 90 ul of EM using automated embryo placement systems (AEPS). Ten microliters of each row of dilution plate 2 was added to 2 exposure plates. The final DMSO concentration used was 0.64% (vol/vol). Thirty-two embryos were also exposed to 5uM trimethyltin chloride (positive control). Plates were sealed to prevent evaporation and foil covered to reduce light exposure and kept in a 28C incubator. Embryos were statically exposed until 120 hpf. At 24 hpf, embryos were assessed for photomotor response using a custom photomotor response analysis tool (PRAT) and for developmental toxicity endpoints (MO24: mortality at 24 hpf, DP: developmental progression, SM: spontaneous movement, and NC: notochord distortion). At 120 hpf, locomotor activity was measured using Viewpoint Zebralab and assessed for 18 endpoints. Zebrafish acquisition and analysis program (ZAAP), a custom program designed to inventory, acquire, and manage zebrafish data, was used to collect developmental endpoints as either present or absent (i.e., binary responses were recorded). If mortality occurred for an embryo (at either 24 or 120 hpf), the non-mortality endpoints were not measured.

Structure (SMILES)	outcome	AC50
CSC(C)(C)C=NO	inactive	–
ClC(Cl)(Cl)c1ccccc1	inactive	–
CCOc1ccc(C(C)(C)COCc2cccc(Oc3ccccc3)c2)cc1	inactive	–
Nc1ccc(Cl)cc1	inactive	–
O=P1(N(CCCl)CCCl)NCCCO1 (stereo not given)	inactive	–
O=C(O)C(Cl)Cl	inactive	–
CCOP(=S)(OCC)SCSCC	inactive	–
CCOP(=S)(Oc1ccc([N+](=O)[O-])cc1)c1ccccc1 (stereo not given)	inactive	–
COCCOCCO	inactive	–
Cc1ccc(O)cc1C	inactive	–
CCCCN(CCCC)SN(C)C(=O)Oc1cccc2c1OC(C)(C)C2	inactive	–
ClC1=C(Cl)C2(Cl)C3C(Cl)C(Cl)CC3C1(Cl)C2(Cl)Cl (stereo not given)	inactive	–
CCN(CC)c1ccccc1	inactive	–
CCC1(c2ccccc2)C(=O)N=C(O)NC1=O (stereo not given)	inactive	–
Cc1cccc(N)c1	inactive	–
CC(Cc1ccc(OCC(=O)O)cc1)NCC(O)c1csc(C(F)(F)F)n1 (stereo not given)	inactive	–
O=C(O)C1C(C(=O)O)C2(Cl)C(Cl)=C(Cl)C1(Cl)C2(Cl)Cl (stereo not given)	inactive	–
CCOC(=O)c1ccccc1C(=O)OCC	inactive	–
CCCCN(CCCC)N=O	inactive	–
CCC(C)(C)c1ccc(O)cc1	–	48.8 µM (active)

Structure (SMILES)	outcome	AC50
c1ccc(OP(Oc2ccccc2)Oc2ccccc2)cc1	inactive	–
Nc1ccc2ccccc2c1	inactive	–
O=[N+]([O-])c1ccccc1	inactive	–
OCC1CO1 (stereo not given)	inactive	–
CC(C)(C)OOC(C)(C)C	inactive	–
CCNc1nc(Cl)nc(NC(C)(C)C)n1	inactive	–
CCCCc1ccccc1	inactive	–
ClC(Cl)c1ccccc1	inactive	–
[N-]=[N+]=[N-]	inactive	–
c1ccc2c(c1)Nc1ccccc1S2	inactive	–
c1cc2c3c(cccc3c1)CC2	inactive	–
O=[N+]([O-])c1ccc(Cl)c(Cl)c1	inactive	–
CN(C)C(=O)Cl	inactive	–
O=P(Oc1ccccc1)(Oc1ccccc1)Oc1ccccc1	inactive	–
CCOS(=O)(=O)OCC	inactive	–
c1nc[nH]n1	inactive	–
CCCN(CCC)c1c([N+](=O)[O-])cc(C(C)C)cc1[N+](=O)[O-]	inactive	–
CC(Cl)(Cl)C(=O)O	inactive	–
CC(C)(C)c1ccc(O)cc1	inactive	–
Nc1cc2c3c(c1)C(c1ccccc1)=N[C@@H](NC(=O)c1cccnc1)C(=O)N3CC2	inactive	–
